Source: PubChem BioAssay
M1 ag: agonists of M1 muscarinic receptor; CHO-M1 cells, Fluo-4 calcium fluorescence, agonist mode; stronger effect = higher value; B-score at 10 µM; hit rate 3% among 64,000; AID 626;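 active = fluorescence rise, raw or as B-score row- and column-corrected plate score, outside the 99.7% band of its plate's samples, either direction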
mHtt clearance: compounds clearing mutant huntingtin protein; hit rate 0.42% among 47,000; HeLa Exon1htt(103Q)mCFP, aggregate imaging; zero = plate's median compound well; inhibition, % at 1.5 µM; AID 853;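 active = inhibition of aggregate fluorescence above about 70%, also judged a hit by eye on the cell image, limit read from the data, passing the limit was not always enough; inconclusive = no rule stated for this call; inactive = not judged a hit on image review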;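 also: cells exposed to compound for three days before fixation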
D1 allo mod: D1 dopamine receptor (human) allosteric modulation; P21728; HEK293 D1, CRE-luciferase, dopamine EC30 potentiation; actives deviate in either direction; B-score at 10 µM; hit rate 5.9% among 58,000;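 active = luminescence count or its row- and column-corrected plate score outside the 99.7% band of the plate's sample wells, on either side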
WNV protease inh: WNV NS2B-NS3 proteinase inhibition; WNV NS2B-NS3 protease, fluorogenic substrate Ex360/Em465; stronger effect = lower value; z-score (concentration not given with the values); hit rate 0.18% among 65,000; AID 577; in the data active = z-score below about -3
Target sequence (P06935 1371-1501 limits assumed): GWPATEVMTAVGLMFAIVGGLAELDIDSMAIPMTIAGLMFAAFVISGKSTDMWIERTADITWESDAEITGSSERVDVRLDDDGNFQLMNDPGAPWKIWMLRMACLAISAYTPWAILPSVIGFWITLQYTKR
Target sequence (P06935 1502-1679 limits assumed): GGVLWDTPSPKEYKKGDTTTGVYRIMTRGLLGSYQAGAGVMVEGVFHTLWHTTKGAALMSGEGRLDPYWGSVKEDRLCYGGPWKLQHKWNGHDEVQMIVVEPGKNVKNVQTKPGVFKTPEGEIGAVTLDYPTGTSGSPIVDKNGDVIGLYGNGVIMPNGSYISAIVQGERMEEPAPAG
M1 antagonist: antagonists of rat M1 muscarinic receptor; hit rate 3.4% among 64,000; B-score at 10 µM; P08482; CHO-M1 cells, Fluo-4 calcium, ACh EC80 antagonist mode; stronger effect = lower value; AID 628;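 active = calcium fluorescence response, raw or row-and-column corrected B-score, differing from the plate sample mean either way at a set confidence level, mostly lower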
D1 PAM confirm: D1 receptor (human) allosteric modulation, confirmed; hit rate 88% among 2,200; luminescence at 10 µM; AID 642; shares compounds with D1 allo mod; HEK293 D1 CRE-luciferase, dopamine EC30 potentiation; stronger effect = higher value;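 active = luminescence in either of two replicates above the same-plate mean plus 3 SD of the low-dose dopamine control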
D1 no dopamine: activates D1 CRE-luciferase signal without dopamine present; shares compounds with D1 allo mod; HEK293 D1 CRE-luciferase, luminescence, no dopamine; stronger effect = higher value; luminescence at 10 µM; hit rate 0.8% among 1,900; in the data active = luminescence above about 3900
Isoprot counter: alters isoproterenol CRE-luciferase response in HEK293 cells | shares compounds with D1 allo mod | HEK293 D1 CRE-luciferase, isoproterenol EC30 counter-screen | calls only at 10 µM | hit rate 63% among 2,200;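 active = luminescence in either replicate above plate mean of wells with a partly effective reference agonist dose plus 3 SD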;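 also: isoproterenol raises cAMP through native beta-adrenoceptor Gs so signal bypasses D1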
An asterisk follows results filed as active; i = inactive; ? = inconclusive; nt = not tested or not shown; + = active, no number. Most compounds without a hit are left out; they make up all but 8.9% or so of the library.

SMILES | M1 ag | mHtt clearance | D1 allo mod | WNV protease inh | M1 antagonist | D1 PAM confirm | D1 no dopamine | Isoprot counter
COc1ccc(-c2nnc(COc3ccc4ccccc4c3)o2)cc1OC | -0.53 | nt | 4.87* | -1.38 | 0.704 | 20456* | 1420 | +
Cc1[nH]n(-c2ccccc2)c(=O)c1S(=O)(=O)c1ccccc1 | -0.745 | 38.9 | 4.08* | -0.59 | 0.773 | 11060* | 1692 | i
O=C(NCCCO)Nc1ccc2nc(-c3ccco3)c(-c3ccco3)nc2c1 | nt | 24.0 | nt | nt | nt | nt | nt | nt
Cc1cccc(N=C(N2CCOCC2)P(=O)(N2CCOCC2)N2CCOCC2)c1 | 0.081 | -38.3 | -0.463 | 0.17 | -0.0899 | nt | nt | nt
CCn1c(SCC(=O)N(Cc2ccccc2)C2CCS(=O)(=O)C2)nc2ccccc2c1=O (stereo not given) | -0.543 | 32.2 | 8.92* | 0.1 | 0.483 | 13696* | nt | +
Nc1nc(CSc2ccccn2)nc(Nc2ccccc2)n1 | -0.266 | 5.1 | 3.57* | -0.71 | 0.664 | 10684* | nt | +
CC(C)Cn1c2c(c(O)c(C(=O)Nc3ncccc3O)c1=O)CCCC2 | 0.287 | nt | 1.45 | 0.04 | -0.111 | nt | nt | nt
Cc1ccc(N2CC(C(=O)Nc3ccccc3C(=O)NC3CCCCC3)CC2=O)cc1 (stereo not given) | nt | -160.9 | nt | nt | nt | nt | nt | nt
COC(=O)CSc1nc2c(c(=O)[nH]c(=O)n2C)n1CCC(C)C | 0.457 | -71.0 | 5.17* | -0.18 | 0.536 | 12872* | 1692 | +
CN1C(=O)CSc2ccc(NC(=O)N3CCN(c4ccccn4)CC3)cc21 | -1.06 | nt | -1.43 | -0.31 | -0.764 | nt | nt | nt
CCN(CC(=O)NC1CCCCCC1)S(=O)(=O)c1ccccc1 | 0.794 | nt | 6.74* | 0.38 | -0.965 | 4392 | 1572 | i
COC(=O)C(C#N)c1nc2ccccc2nc1N1CCCC1 (stereo not given) | -0.0178 | nt | 5.48* | 0.44 | 0.696 | 9832* | nt | +
C=CCn1c(N)c(C(=O)OCCC)c2nc3ccccc3nc21 | 1.26 | nt | 1.6 | 0.68 | -0.0103 | nt | nt | nt
OC(CCCCN1CCCCC1)c1ccccc1 (stereo not given) | 0.196 | nt | -0.296 | 0.15 | 0.0855 | nt | nt | nt
Cc1cc2nc(-c3ccc(NC(=O)C(C)C)cc3)oc2cc1C | -0.959 | nt | 5.79* | -0.6 | 0.37 | 3212 | 1136 | i
CCOC(=O)N1CCC(N2Cc3cccc(C(=O)NCc4ccc(C)cc4)c3C2=O)CC1 | 0.469 | 22.6 | 0.865 | 0.54 | 0.356 | nt | nt | nt
CCn1c(=O)c(C(=O)Nc2nc3ccccc3[nH]2)c(O)c2ccccc21 | -0.179 | 2.0 | -0.651 | -1 | 0.0201 | nt | nt | nt
Cc1cc(N2CCN(S(=O)(=O)c3ccc4c(c3)OCCO4)CC2)n2ncnc2n1 | 0.704 | nt | 4.11* | -0.83 | -0.441 | 6428* | 1504 | i
Cc1[nH]nc2nc3c(c(OC(=O)c4ccccc4)c12)c(=O)n(C)c(=O)n3C | -0.61 | nt | nt | -0.61 | -0.555 | nt | nt | nt
COc1ccc(CN(C(=O)CSc2nnc(-c3c[nH]c4ccccc34)o2)c2ccc(F)cc2)cc1OC | nt | 55.4 | nt | nt | nt | nt | nt | nt
COc1cc2c(cc1OC)CN(CC(=O)NC(=O)NCc1ccco1)CC2 | -0.259 | nt | 6.79* | -0.61 | -0.0115 | 8812* | nt | i
C=CCNc1nc2c(c(=O)[nH]c(=O)n2C)n1CCCCC | 1.14 | nt | 6.62* | 0.23 | 0.231 | 23492* | 1616 | +
CCOC(=O)c1ccccc1Nc1cc(C)nc2nc(C)nn12 | 0.596 | nt | 1.83* | 0.25 | 0.0119 | 10192* | 1536 | +
CCn1c2ccccc2c2nnc(SCc3ccccc3)nc21 | -0.627 | nt | 1.48 | -0.64 | -0.188 | nt | nt | nt
O=C(Cc1ccccc1)Nc1nonc1NC(=O)c1ccccc1 | 0.771 | nt | 4.08* | 0.78 | 0.254 | 8752* | 1296 | +
SMILES | M1 ag | mHtt clearance | D1 allo mod | WNV protease inh | M1 antagonist | D1 PAM confirm | D1 no dopamine | Isoprot counter
CCOc1nc(-c2ccncc2)nc2ccccc12 | 0.842 | 34.9 | 13.3* | -0.7 | 0.638 | 14136* | 1720 | +
Cc1ccccc1NC(=O)c1nc[nH]c1C(=O)NCc1ccccc1 | -0.422 | 33.6 | 5.09* | 0.8 | -0.289 | 14280* | 1616 | i
Cc1nc(N)sc1-c1csc(Nc2ccc(Cl)cn2)n1 | -0.496 | -62.2 | 1.15 | 0.58 | -0.142 | nt | nt | nt
O=C(O)c1ccccc1C(=O)NCc1ccccc1 | 1.21 | nt | 1.53 | 0.52 | -0.00331 | nt | nt | nt
COC(=O)CC1Sc2ccccc2NC1=O (stereo not given) | -0.311 | nt | 0.206 | -0.87 | -0.288 | nt | nt | nt
O=C1CC(c2ccccc2)Sc2ccccc2N1 (stereo not given) | -0.28 | nt | 26.3* | 1.18 | 0.354 | 18012* | 1352 | +
CCCc1cc(C(=O)Nc2sc(C)c(C)c2C(=O)OCC)no1 | -0.0264 | nt | 0.235 | -0.4 | 0.00415 | nt | nt | nt
CC(C)CCn1c(N2CCN(c3cccc(Cl)c3)CC2)nc2c1c(=O)[nH]c(=O)n2C | nt | nt | 15.2* | -1.18 | nt | 18092* | 1700 | +
CCN(CC)C(=O)C1CCN(S(=O)(=O)c2ccc(C3CNC(=O)C3)cc2)CC1 (stereo not given) | 1.32 | 19.8 | 0.33 | -0.31 | -0.0207 | nt | nt | nt
Cc1ccc(-c2nc(CSCC(=O)N3CCOCC3)c(C)o2)cc1 | -0.916 | -47.6 | 1.24 | 0.34 | -0.00768 | nt | nt | nt
CC(=O)N1CCCc2cc(S(=O)(=O)NC(C(=O)NCc3ccc(C)cc3)C(C)C)ccc21 (stereo not given) | 2 | -44.4 | nt | -0.26 | -0.215 | nt | nt | nt
Cc1cc(=O)[nH]c(SCC(=O)N2CCCCCC2)n1 | -0.405 | nt | -0.182 | 1.66 | 1.64 | nt | nt | nt
O=C(NCC(=O)N(c1ccc(F)cc1)C(C(=O)NCC1CCCO1)c1ccccc1)c1ccco1 (stereo not given) | 0.07 | nt | -1.27 | -0.98 | -0.131 | nt | nt | nt
CCCCn1c(NCCC)nc2c1c(=O)[nH]c(=O)n2C | -0.0353 | nt | 5.86* | -0.09 | 0.794 | 9640* | 1280 | i
CCOC(=O)Cn1c(=O)oc2cc(S(=O)(=O)Nc3cccc(C)c3)ccc21 | -1.83 | nt | -0.421 | 0.95 | -0.0561 | nt | nt | nt
COC(=O)c1nc2n(n1)C(c1ccc(OC)c(OC)c1)C(C(=O)OC1CCCCC1)=C(C)N2 (stereo not given) | 1.24 | nt | 3.29* | 0.73 | -0.127 | 7744* | nt | i
CCOc1cc(-c2c(C#N)c(N)nc3c2CCCC3C)ccc1O (stereo not given) | 0.189 | nt | 5.54* | 0.41 | -0.456 | 8596* | 1588 | +
CCOC(=O)N1CCC(N2C(=O)c3ccc(C(=O)NC4CCCCCC4)cc3C2=O)CC1 | -0.0276 | nt | 0.287 | -0.25 | -0.979 | nt | nt | nt
CCOc1nc(NCc2ccco2)nc(Nc2ccc(OC)cc2)n1 | 1.67 | nt | 4.46* | -0.24 | 0.531 | 10436* | 1588 | +
CCOC(=O)N1CCC(N2Cc3cccc(C(=O)NC(C)c4ccc5c(c4)OCCO5)c3C2=O)CC1 (stereo not given) | 0.233 | nt | 2.41* | -0.00466 | -0.634 | 8332* | 1632 | i
